Experimental data: PubChem BioAssay (Tox21)
Several values for one entry are separate records, joined by “and”; a condition that tells them apart may be missing. Equal values may be shown once. Records with an inconclusive call do not appear. Some compounds were tested as several samples or in several runs, with calls that do not always agree. Activity calls are given as the source filed them. Calls follow the shape of the dose curve; as a rule, active = well fitted curve in the direction sought with a large enough effect in the repeat runs; inconclusive = weak or mixed curves; inactive = no such curve, though single readings can be large; an effect the other way counts as inactive or inconclusive.

Legend:
[1] = A CellTox Green Cytotoxicity Assay to monitor cytotoxicity in HepG2 cells - 0 hour (AID 1224882); also: nearly all actives have a fitted effect of over 35% in size
How it was run: (§1)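 Fluorescent DNA-binding dye, 600 HepG2 cells/well, 5 h preincubation then compound in DMSO; same plates read at 0–40 h, 37 C.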

[2] = A CellTox Green Cytotoxicity Assay to monitor cytotoxicity in HepG2 cells - 32 hour (AID 1224883); also: nearly all actives have a fitted effect of over 50% in size
How it was run: as §1

[3] = A CellTox Green Cytotoxicity Assay to monitor cytotoxicity in HEK293 cells - 8 hour (AID 1224884); also: nearly all actives have a fitted effect of over 35% in size
How it was run: (§2)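 Homogeneous no-lysis format: HEK293 cell suspension mixed with CellTox Green reagent, seeded, incubated 5 h at 37 C/5% CO2, then dosed by pintool with compound in DMSO.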

[4] = qHTS RealTime-Glo MT Cell Viability Assay in HEK293 cells - 24 hour (AID 1224886); also: nearly all actives have a fitted effect of over 50% in size; as to activity change, negative = cytotoxicity: top concentration of the series differs between compounds
How it was run: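 Tox21 10K qHTS, HEK293, 600 cells/well, RealTime-Glo reagent co-dispensed with cells; 5 h preincubation, compound by pintool, 37 C, luminescence at 0–40 h.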

[5] = qHTS RealTime-Glo MT Cell Viability Assay in HEK293 cells - 8 hour (AID 1224887); also: nearly all actives have a fitted effect of over 50% in size; as to activity change, negative = cytotoxicity: top concentration of the series differs between compounds
How it was run: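 Measured as luminescence from the same continuously cultured HEK293 wells at successive time points (0, 8, 16, 24, 32, 40 h) after compound addition. Reagent present from seeding; dosing at 5 h; incubation 37 C.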

[6] = A CellTox Green Cytotoxicity Assay to monitor cytotoxicity in HepG2 cells - 8 hour (AID 1224890); also: nearly all actives have a fitted effect of over 45% in size
How it was run: as §1

[7] = A CellTox Green Cytotoxicity Assay to monitor cytotoxicity in HEK293 cells - 32 hour (AID 1224881); also: nearly all actives have a fitted effect of over 40% in size
How it was run: as §2

[8] = A CellTox Green Cytotoxicity Assay to monitor cytotoxicity in HEK293 cells - 16 hour (AID 1224888); also: nearly all actives have a fitted effect of over 35% in size
How it was run: as §2

[9] = qHTS RealTime-Glo MT Cell Viability Assay in HepG2 cells - 0 hour (AID 1224889); also: nearly all actives have a fitted effect of over 50% in size
How it was run: (§3)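 Cells + NanoLuc/prosubstrate dispensed (600 cells/well) → 5 h at 37 C/5% CO2 → compounds in DMSO transferred → 40 h incubation at 37 C, luminescence read at 0, 8, 16, 24, 32, 40 h.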

[10] = qHTS RealTime-Glo MT Cell Viability Assay in HepG2 cells - 16 hour (AID 1224885); also: nearly all actives have a fitted effect of over 50% in size
How it was run: as §3
% is scaled to controls: 0 for no effect and ±100 for the full control effect; potency is read from the fitted curve at half-maximal effect.

Clc1ccc2c(c1)C(N1CCNCC1)=Nc1ccccc1O2
active: Potency [2] 49 µM and 26.8 µM | Potency [4] 43.6 µM and 26.8 µM
inactive: Potency [1] | Potency [3] | Potency [5] | Potency [6]

Cc1c(O)cccc1C(=O)N[C@@H](CSc1ccccc1)[C@H](O)CN1C[C@H]2CCCC[C@H]2C[C@H]1C(=O)NC(C)(C)C
active: Potency [2] 12 µM | Potency [4] 21.3 µM
inactive: Potency [7] | Potency [1] | Potency [5] | Potency [8] | Potency [9] | Potency [6]

NC(=Nc1ccccc1)Nc1ccccc1
inactive: Potency [7] | Potency [1] | Potency [2] | Potency [5] | Potency [8] | Potency [9] | Potency [6]

COc1cc(C(=S)N2CCOCC2)ccc1O
inactive: Potency [7] | Potency [1] | Potency [2] | Potency [10] | Potency [4] | Potency [5] | Potency [8] | Potency [9] | Potency [6]

CCCCN(CCO)CCCC
inactive: Potency [7] | Potency [1] | Potency [2] | Potency [4] | Potency [5] | Potency [8] | Potency [9] | Potency [6]

CN(C)c1ccc2nc3ccc(=[N+](C)C)cc-3sc2c1
inactive: Potency [7] | Potency [1] | Potency [2] | Potency [8] | Potency [9] | Potency [6]
active: Potency [10] 14.9 µM and 17.4 µM and 19 µM | Potency [4] 2.36 µM and 2.19 µM and 2.68 µM | Potency [5] 2.97 µM and 2.75 µM and 3.01 µM

Nc1cc(Cl)c(-c2cc(Cl)c(N)cc2Cl)cc1Cl
active: Potency [2] 17.4 µM and 54.9 µM | Potency [4] 11 µM
inactive: Potency [7] | Potency [1] | Potency [5] | Potency [8] | Potency [9] | Potency [6]

OCCN1CCNCC1
active: Potency [4] 7.9 µM
inactive: Potency [7] | Potency [1] | Potency [2] | Potency [10] | Potency [5] | Potency [8] | Potency [9] | Potency [6]

C/C=C/c1ccc(OCC)c(O)c1
inactive: Potency [7] | Potency [1] | Potency [2] | Potency [4] | Potency [5] | Potency [8] | Potency [9] | Potency [6]

COc1ccc(CCN2CCC(Nc3nc4ccccc4n3Cc3ccc(F)cc3)CC2)cc1
inactive: Potency [1] | Potency [9]
active: Potency [7] 14.1 µM and 23.9 µM | Potency [2] 19.9 µM and 9.52 µM | Potency [10] 28.1 µM and 21.3 µM | Potency [4] 6.3 µM and 10.7 µM | Potency [5] 12.6 µM and 9.52 µM | Potency [8] 35.4 µM and 26.8 µM | Potency [6] 39.8 µM and 23.9 µM

CCCCCCCCCCCCCCCCCl
inactive: cytotoxicity increase [7] 8.79% [at 15.8 µM] | cytotoxicity [1] 7.68% [at 15.8 µM] | cytotoxicity increase [2] 1.23% [at 15.8 µM] | activity change, negative = cytotoxic [10] 0.939% [at 15.8 µM] | activity change, negative = cytotoxicity [4] 0.956% [at 15.8 µM] | activity change, negative = cytotoxicity [5] 1.34% [at 15.8 µM] | activity change [8] 5.27% [at 15.8 µM, stronger effect = higher value] | activity change, negative = cytotoxicity [9] -0.916% [at 15.8 µM] | cytotoxicity increase [6] 3.53% [at 15.8 µM]

CNC1(C)C2CCC(C2)C1(C)C (stereo not given)
inactive: Potency [7] | Potency [3] | Potency [10] | Potency [4] | Potency [5] | Potency [8] | Potency [9]

[Cl][In]([Cl])[Cl]
inactive: Potency [7] | Potency [1] | Potency [2] | Potency [5] | Potency [8] | Potency [9] | Potency [6]

OCC(CO)N[C@H]1C[C@](O)(CO)[C@@H](O)[C@H](O)[C@H]1O
inactive: Potency [7] | Potency [1] | Potency [2] | Potency [10] | Potency [4] | Potency [5] | Potency [8] | Potency [9] | Potency [6]

COc1ccc(CCN(C)CCCC(C#N)(c2ccc(OC)c(OC)c2)C(C)C)cc1OC (stereo not given)
active: Potency [2] 54.8 µM
inactive: Potency [7] | Potency [1] | Potency [8] | Potency [6]

CNCCC(Oc1ccc(C(F)(F)F)cc1)c1ccccc1 (stereo not given)
active: Potency [2] 48.4 µM and 16.9 µM | Potency [3] 26.8 µM | Potency [8] 23.9 µM
inactive: Potency [1]

BrC1CCC(Br)C(Br)CCC(Br)C(Br)CCC1Br (stereo not given)
inactive: Potency [7] | Potency [1] | Potency [2] | Potency [4] | Potency [5] | Potency [8] | Potency [9] | Potency [6]

CC(C)(C)c1cc(C(C)(C)C)c(O)c(C(C)(C)C)c1
inactive: Potency [1] | Potency [3] | Potency [4] | Potency [5] | Potency [9] | Potency [6]
active: Potency [7] 54.9 µM and 34.7 µM

CCc1ccc(C(c2ccc(CC)cc2)C(Cl)Cl)cc1
inactive: Potency [1] | Potency [2] | Potency [3] | Potency [10] | Potency [5] | Potency [8] | Potency [9] | Potency [6]

Nc1ccc2cc3ccccc3cc2c1
inactive: Potency [7] | Potency [1] | Potency [2] | Potency [4] | Potency [5] | Potency [8] | Potency [9] | Potency [6]

Cc1ccc(S(=O)(=O)Oc2ccc(N=Nc3ccc(-c4ccc(N=Nc5c(O)ccc6cc(S(=O)(=O)O)cc(S(=O)(=O)O)c56)c(C)c4)cc3C)cc2)cc1
inactive: Potency [7] | Potency [1] | Potency [2] | Potency [4] | Potency [5] | Potency [8] | Potency [6]

CC[C@H]1CN2CCc3cc(OC)c(OC)cc3[C@@H]2C[C@@H]1C[C@H]1NCCc2cc(OC)c(OC)cc21
inactive: Potency [1] | Potency [3] | Potency [10] | Potency [8] | Potency [9] | Potency [6]
active: Potency [2] 49.2 µM and 21.3 µM | Potency [4] 17.4 nM and 47.7 nM | Potency [5] 874 nM and 3.38 µM

Cc1cc(C2(c3cc(C)c(O)cc3C)OS(=O)(=O)c3ccccc32)c(C)cc1O
inactive: Potency [7] | Potency [1] | Potency [2] | Potency [4] | Potency [5] | Potency [8] | Potency [6]
active: Potency [9] 19.5 µM and 15.5 µM

CN(C)c1ccc(C(=C2C=CC(=[N+](C)C)C=C2)c2ccccc2)cc1
inactive: Potency [1] | Potency [3] | Potency [9]
active: Potency [7] 15.1 µM [middle of 4 runs] | Potency [4] 2.39 µM [middle of 4 runs] | Potency [5] 13.8 µM and 10.7 µM and 13.4 µM | Potency [6] 21.9 µM and 8.49 µM

Nc1cc(S(=O)(=O)O)cc2cc(S(=O)(=O)O)cc(O)c12
inactive: Potency [7] | Potency [1] | Potency [2] | Potency [10] | Potency [4] | Potency [8] | Potency [9] | Potency [6]

O=C(O)c1cn(-c2ccc(F)cc2)c2cc(N3CCNCC3)c(F)cc2c1=O
inactive: Potency [7] | Potency [1] | Potency [2] | Potency [10] | Potency [4] | Potency [5] | Potency [8] | Potency [9] | Potency [6]

O=C(Oc1ccccc1)c1ccccc1O
inactive: Potency [7] | Potency [1] | Potency [2] | Potency [4] | Potency [5] | Potency [8] | Potency [9] | Potency [6]

O
inactive: Potency [7] | Potency [1] | Potency [2] | Potency [4] | Potency [5] | Potency [8] | Potency [9] | Potency [6]

CO[Si](OC)(OC)c1ccccc1
inactive: Potency [7] | Potency [1] | Potency [2] | Potency [4] | Potency [5] | Potency [8] | Potency [9] | Potency [6]

N[C@@H]1CONC1=O
inactive: Potency [7] | Potency [3] | Potency [10] | Potency [4] | Potency [5] | Potency [8] | Potency [9]

CC(=O)O[C@]1(C(C)=O)CC[C@H]2[C@@H]3C[C@H](C)C4=CC(=O)CC[C@]4(C)[C@H]3CC[C@@]21C
inactive: Potency [7] | Potency [2] | Potency [10] | Potency [5] | Potency [8] | Potency [6]
active: Potency [4] 15.5 µM | Potency [9] 174 nM and 301 nM
inactive and 37.9 nM (active): Potency [1]

c1ccc2c(c1)-c1cccc3c1c-2cc1ccccc13
inactive: Potency [7] | Potency [1] | Potency [2] | Potency [10] | Potency [4] | Potency [5] | Potency [8] | Potency [9] | Potency [6]

O=C(Nc1ccccc1SSc1ccccc1NC(=O)c1ccccc1)c1ccccc1
active: Potency [2] 49 µM
inactive: Potency [1] | Potency [3] | Potency [10] | Potency [8] | Potency [9] | Potency [6]

CC(=O)CC(=O)Nc1ccc2[nH]c(=O)[nH]c2c1
inactive: Potency [7] | Potency [1] | Potency [2] | Potency [4] | Potency [5] | Potency [8] | Potency [9] | Potency [6]

C=CC(=O)OCCCCCCOC(=O)C=C
inactive: Potency [1] | Potency [2] | Potency [3] | Potency [8] | Potency [9] | Potency [6]
active: Potency [4] 43.6 µM

CCC(CO)(CO)COCC(CC)(CO)CO
inactive: Potency [7] | Potency [1] | Potency [2] | Potency [4] | Potency [5] | Potency [8] | Potency [9] | Potency [6]
